# Most compounds without a hit are left out; they make up all but 0.9% or so of the library.
# APE1 inh = APE1 (human) endonuclease inhibition; recombinant APE1, TAMRA/BHQ-2 abasic DNA cleavage fluorescence; Potency, µM (highest dose often 65.8 µM), inactives show at the top dose activity change, negative = inhibition, hits mostly inhibitors; actives 0.35% (n = 350,000); P27695;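 also: plate controls were vehicle for no effect and reference inhibitor for full effect; nearly all actives have a fitted effect of over 55% in size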
#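 Substrate: short duplex with […] THF abasic site, 5'-TAMRA and 3'-BHQ-2, 50 nM final. APE1 at 0.75 nM, preincubated 15 min RT with compound. Fluorescence increase from first to third read measured activity.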
# TRb-SRC2 inh = TRbeta-SRC2 interaction inhibition; TRbeta-SRC2 peptide binding, fluorescence polarization; receptor liganded with 1 µM T3; Potency, µM (series often up to 106 µM), inactives show top-dose activity change, negative = inhibition, most hits filed as inhibitors; actives 0.065% (n = 280,000); AID 1469;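 also: plate controls were bound peptide for no effect and peptide without receptor for full effect; nearly all actives have a fitted effect of over 50% in size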
#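 Polarization signal, normalized between peptide-alone and full complex controls, measured compound effects on T3-liganded human TRb LBD (0.6 uM) binding 20 nM Texas Red SRC2 peptide after 5 hr.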
# BLM inh = blocks DNA unwinding by human BLM helicase | P54132 | recombinant BLM DNA unwinding, fluorescence dequenching | Potency, µM (titrated, usually from 56.1 µM), without a hit: at the highest dose activity change, negative = inhibition, hits mostly inhibitors | actives 0.2% (n = 350,000);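 also: plate controls were vehicle for no effect and no enzyme for full effect; nearly all actives have a fitted effect of over 35% in size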
# Target sequence (P54132 whole entry, looked up): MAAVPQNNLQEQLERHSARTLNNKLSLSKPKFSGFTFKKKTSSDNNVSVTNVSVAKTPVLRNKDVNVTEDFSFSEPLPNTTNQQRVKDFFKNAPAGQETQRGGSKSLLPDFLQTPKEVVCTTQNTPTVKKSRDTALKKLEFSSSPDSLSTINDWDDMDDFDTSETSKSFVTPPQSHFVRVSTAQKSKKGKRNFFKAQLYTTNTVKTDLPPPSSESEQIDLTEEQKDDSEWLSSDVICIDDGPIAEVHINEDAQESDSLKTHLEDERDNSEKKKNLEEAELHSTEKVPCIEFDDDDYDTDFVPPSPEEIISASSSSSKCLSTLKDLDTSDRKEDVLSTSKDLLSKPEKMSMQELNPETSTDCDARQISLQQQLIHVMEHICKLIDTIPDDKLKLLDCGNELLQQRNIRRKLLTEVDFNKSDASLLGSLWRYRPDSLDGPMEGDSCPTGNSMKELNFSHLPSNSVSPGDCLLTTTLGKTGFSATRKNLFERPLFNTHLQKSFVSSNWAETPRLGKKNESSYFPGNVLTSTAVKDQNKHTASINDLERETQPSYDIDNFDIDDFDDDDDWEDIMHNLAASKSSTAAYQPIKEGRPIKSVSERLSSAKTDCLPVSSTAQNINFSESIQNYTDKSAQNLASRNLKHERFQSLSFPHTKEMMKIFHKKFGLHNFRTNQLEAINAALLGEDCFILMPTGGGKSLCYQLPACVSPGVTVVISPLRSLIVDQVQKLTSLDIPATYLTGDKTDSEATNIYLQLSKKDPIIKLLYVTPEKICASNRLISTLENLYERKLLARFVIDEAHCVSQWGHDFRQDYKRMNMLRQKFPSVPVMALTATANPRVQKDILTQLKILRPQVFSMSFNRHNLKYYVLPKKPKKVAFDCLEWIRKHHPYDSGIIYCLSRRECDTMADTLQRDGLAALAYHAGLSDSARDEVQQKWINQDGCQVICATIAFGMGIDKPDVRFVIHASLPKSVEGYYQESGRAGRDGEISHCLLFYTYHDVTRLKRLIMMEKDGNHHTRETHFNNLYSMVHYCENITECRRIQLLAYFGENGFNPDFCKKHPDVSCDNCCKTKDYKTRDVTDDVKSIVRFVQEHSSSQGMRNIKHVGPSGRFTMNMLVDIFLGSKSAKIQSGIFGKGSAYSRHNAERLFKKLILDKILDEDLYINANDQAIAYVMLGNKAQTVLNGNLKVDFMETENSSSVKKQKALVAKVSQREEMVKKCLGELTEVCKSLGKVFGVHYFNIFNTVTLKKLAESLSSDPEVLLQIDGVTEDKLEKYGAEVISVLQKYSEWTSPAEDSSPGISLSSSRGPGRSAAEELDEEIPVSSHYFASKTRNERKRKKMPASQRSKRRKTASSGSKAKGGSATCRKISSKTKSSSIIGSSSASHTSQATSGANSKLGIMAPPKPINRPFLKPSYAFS
# TR SRC2 fluor cs = Texas Red fluorescence interference in TRb-SRC2 counter-screen; Potency, µM (highest dose often 106 µM), inactives show top-dose fluorescence change, negative = quenching; actives 0.29% (n = 280,000); TRb/SRC2 Texas Red total fluorescence interference; AID 1479; active = well fitted curve in either direction with a large enough effect; inconclusive = small, poorly fitted or top-dose-only effect
#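 Human TRβ ligand-binding domain (0.6 uM) and Texas Red SRC2 peptide (20 nM) in Tris buffer with 1 uM T3 and 5% DMSO were incubated with pinned compound for 5 hr at ambient temperature. Total fluorescence was computed as S + 2P (555/632 nm).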
# GoLoco inh red = inhibitors of human Gai1-RGS12 GoLoco interaction (red fluorophore) | Potency, µM (highest dose often 61.6 µM), without a hit: at the highest dose activity, negative = inhibition, usual class: inhibitors | actives 0.44% (n = 230,000) | P63096 | Gai1:RGS12 GoLoco peptide FP, rhodamine, 10 min; active = well fitted inhibition curve with a large enough effect, not every such curve was filed as active; inactive = no such curve, though single readings can be large or run the other way; also: nearly all actives have a fitted effect of over 30% in size
# RECQ1 inh-1 = RECQ1 (human) helicase inhibition; RECQ1 DNA unwinding, red fluorescence kinetic read; Potency, µM (top dose mostly 57.3 µM), for inactives: top-dose activity, negative = inhibition, hits mostly inhibitors; P46063; actives 0.54% (n = 240,000);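 also: plate controls were vehicle for no effect and no enzyme for full effect; nearly all actives have a fitted effect of over 30% in size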
#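 50 nM RECQ1T1 preincubated 15 min with compound in Tris pH 8.0 buffer with MgCl2, DTT, Tween-20 and 2.5 ug/ml poly(dI-dC); started with 200 nM TAMRA/BHQ-2 forked duplex and 2 mM ATP. Unwinding read as fluorescence (525/598 nm), two reads 2 h apart.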
# RECQ1 conf = confirmation of human RECQ1 helicase inhibitors; actives 28% (n = 610); Potency, µM (doses to about 229 µM), without a hit: top-dose activity change, negative = inhibition, actives largely listed as inhibitors; shares compounds with RECQ1 inh-1; RECQ1 helicase DNA unwinding, fluorescence; AID 2708; also: nearly all actives have a fitted effect of over 45% in size
# RECQ1 ADP FP = counter-screen for RECQ1 inhibitors: ADP displacement | shares compounds with RECQ1 inh-1 | ADP fluorescence polarization displacement counterscreen | Potency, µM (doses to about 228 µM), without a hit: top-dose activity change, negative = inhibition, usual class: inhibitors | actives 27% (n = 530) | AID 2711; also: nearly all actives have a fitted effect of over 45% in size
# RECQ1 inh-2 = blocks human RECQ1 DNA unwinding; actives 15% (n = 1,100); recombinant RECQ1 DNA unwinding, red fluorescence; shares compounds with RECQ1 inh-1; Potency, µM (highest dose often 119 µM), for the others: at the highest dose activity, negative = inhibition, usual class: inhibitors; AID 504841; also: nearly all actives have a fitted effect of over 50% in size
# An asterisk follows results filed as active; i = inactive; ? = inconclusive; . = no result shown; ! = repeats disagree; [ ] = dose if it differs, or a comment. Unless noted, calls follow the shape of the dose curve; as a rule, active = well fitted curve in the direction sought with a large enough effect; inconclusive = small, poorly fitted or top-dose-only effect, or another doubt; inactive = no such curve, though single readings can be large; an effect the other way counts as inactive or inconclusive. Unless noted, % is scaled to controls: 0 for no effect and ±100 for the full control effect; potency is read from the fitted curve at half-maximal effect.
SMILES,APE1 inh,TRb-SRC2 inh,BLM inh,TR SRC2 fluor cs,GoLoco inh red,RECQ1 inh-1,RECQ1 conf,RECQ1 inh-2,others
COc1ccc(-c2nc(-c3ccccc3)oc2NC(C)C)cc1,5%,8%,4%,-2%,-3%,1%,.,.,
COc1ccc(C2C(=O)N(C3CCC(C)CC3)CC(=O)N2Cc2ccc(C)cc2)cc1OC (stereo unspecified),.,3%,-3%,-2%,.,.,.,.,
Cc1ccccc1C1CC(=O)Oc2ccc(C(C)(C)C)cc21 (stereo unspecified),0%,6%,-17%[75.6 µM],0%,16%[88.7 µM],-6%[81.1 µM],.,.,
COc1ccc(OC)c(Nc2nc(NCCCN(C)C)nc(N)c2[N+](=O)[O-])c1,?,0%,?,-7%,-1%,?,.,?,
NC(=O)COC(=O)c1cc([N+](=O)[O-])ccc1NCCO,5%,7%,1%,-5%,-6%,21%,.,.,
Cc1ccc(/C=C2/SC(=O)NC2=S)o1,13µM*,-25%,-12%,-12%,5µM*,18µM*,13%[114 µM],?,RECQ1 ADP FP=35µM*
O=C(COC(=O)c1ccc(S(=O)(=O)N2CCc3ccccc3C2)cc1)NC1CCS(=O)(=O)C1 (stereo unspecified),0%,-9%,-3%,-1%,7%,?,.,?,
CC1=NN(c2ccc(Cl)c(C(=O)O)c2)C(=O)C1,?,-3%,-10%,4%,7%,9%,.,.,
CCCCCCCCCC[N+](C)(C)Cc1ccccc1,.,4%[201 µM],.,-1%[201 µM],.,.,.,.,
Cc1cccc(CNc2nc(-c3cccc(NS(C)(=O)=O)c3)nc3ccccc23)c1,-3%,11%,-8%,1%,-5%,-8%,.,.,
CCOc1ccc(C(=O)Nc2cccc(-c3cc4ccccc4oc3=O)c2)cc1[N+](=O)[O-],-11%,24%,-10%,-19%,-5%,25µM*,.,?,
Cc1ccc(-n2nnc(C(=O)Nc3cc(F)ccc3F)c2C)cc1F,.,-2%,-3%,0%,.,.,.,.,
NNS(=O)(=O)c1ccc(Oc2ccc(S(=O)(=O)NN)cc2)cc1,.,8%[201 µM],.,5%[201 µM],.,.,.,.,
Cc1ccc(C(=O)Nc2ccccc2C(=O)NC(Cc2c[nH]c3ccccc23)C(=O)O)cc1 (stereo unspecified),-3%,-2%,-1%,-1%,18%,i,14%,.,RECQ1 ADP FP=-12%
COC(=O)C1=C(C)N(c2cccc3ccccc23)C(=O)C1,-1%,-2%,0%,0%,9%,?,.,-20%,
O=C(Cc1cccs1)Nc1ccc(S(=O)(=O)Nc2ncccn2)cc1,?,4%,-19%,-9%,78%,?,.,?,
Cc1ccc(/C(C#N)=C\c2ccc(N3CCOCC3)o2)cc1,-2%,-4%,-7%,13%,-22%,32µM*,.,?,
CCc1cc2c(=O)c(-c3ccc4c(c3)OCCO4)coc2c(CN2CCCCC2C)c1O (stereo unspecified),-6%,1%,-3%,-3%,6%,?,.,-13%,
CCOc1c(OC(C)=O)ccc(/C=C/c2ccc3cccc(OC(C)=O)c3n2)c1[N+](=O)[O-],-5%,1%,-14%,-9%,-13%,32µM*,.,-11%,
Cc1ccc(S(=O)(=O)NCC(=O)N(CC(=O)NCC2CCCO2)Cc2ccco2)cc1 (stereo unspecified),?,-2%,-28%,-9%,39%,22µM*,.,-14%,
Cn1c(N)c(C(=O)COC(=O)CC(NC(=O)c2ccccc2Cl)c2ccccc2)c(=O)n(C)c1=O (stereo unspecified),0%,5%,-2%,-3%,14%,-14%,8%,.,RECQ1 ADP FP=4%
CCn1c(CN2CCCCC2)nc2cc(NC(=O)c3ccccc3[N+](=O)[O-])ccc21,.,-4%,-2%,-6%,.,.,.,.,
Cc1ccc(NC(=O)Cn2c(C)cc(C)c(C#N)c2=O)c(Cl)c1,13%,-6%,-3%,0%,0%,-9%,.,.,
CCOc1ccc(S(=O)(=O)Nc2nc3ccccc3nc2-n2ccc(=NC(=O)c3ccccc3C)cc2)cc1,-4%,-3%,-16%,-1%,15%,?,.,-2%,
O=C1CCCN1CC1CCCN(Cc2nc(COc3ccccc3)no2)C1 (stereo unspecified),1%,-8%,-6%,-5%,11%,2%,.,.,
SMILES,APE1 inh,TRb-SRC2 inh,BLM inh,TR SRC2 fluor cs,GoLoco inh red,RECQ1 inh-1,RECQ1 conf,RECQ1 inh-2,others
COc1cc(NC(=O)c2cccs2)c(C(=O)OCC(=O)NCc2ccco2)cc1OC,?,-9%,?,-6%,-8%,8.9µM*,28µM*,?,RECQ1 ADP FP=?
O=C(O)c1cc2c(cc1S(=O)(=O)O)[C@H]1[C@@H](C3[C@H]2[C@@]2(Cl)C(Cl)=C(Cl)C3(Cl)C2(Cl)Cl)[C@]2(Cl)C(Cl)=C(Cl)C1(Cl)C2(Cl)Cl (stereo partly specified),.,.,.,.,-21%[14.2 µM],.,.,.,
CCOc1ccc(C2=NC(c3cccs3)=Nc3ccc(CC)cc3N2)cc1OCC,.,-4%,-8%,-2%,.,.,.,.,
CC1CCN(CCCn2c(=S)[nH]c3c(sc4ccc([N+](=O)[O-])cc43)c2=O)CC1,17%,0%,-1%,0%,-12%,?,.,?,
O=c1c2c3c(sc2[nH]c(=S)n1Cc1ccco1)CCC3,?,2%,-30%,-4%,-1%,13µM*,45µM*,.,RECQ1 ADP FP=?
O=C(COc1ccccc1)NN1C(=O)CSC1=S,-9%,6%,-4%,1%,23%,-23%,.,.,
C/C(C/C(C)=C1/SC(=S)NC1=O)=C1\SC(=S)NC1=O,?,6%,96%,-1%,9%,14µM*,?,.,
Cc1cccc2cc(C3CC(c4ccco4)=NN3S(C)(=O)=O)c(Cl)nc12 (stereo unspecified),?,9%,-12%,2%,142%,i,.,.,
Cc1ccc(-c2ccc(C3C(C#N)=C(N)Oc4n[nH]c(C)c43)o2)cc1 (stereo unspecified),?,-4%,?,-11%,-3%,14µM*,.,-12%,
Cc1ccc2c(c1)N(C(=O)N1CCC(C(=O)NC3CCCCCC3)CC1)CC(C)O2 (stereo unspecified),.,-2%,-1%,3%,.,.,.,.,
C[C@H](CCC(=O)NCC(=O)O)C1CC[C@H]2C3CC[C@@H]4C[C@H](O)CC[C@]4(C)C3C[C@H](O)[C@]12C (stereo partly specified),4%,-7%,.,-1%,4%,i,.,.,

# Screens from PubChem BioAssay.
